# Laboratory results as given in PubChem BioAssay AID1961 (Sanford-Burnham Center for Chemical Genomics, 2009).
# “And” between values parts separate entries of the source, which are not always exact repeats. Equal values may be shown once. Screen size: about 290,000 compounds; about 140 (0.048%) were called active.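 How the source made its calls: active means activation above 40% with more than 50 cells counted in the well; inconclusive means wells holding fewer than 50 cells, flagged as toxic or sparse; inactive means the rest.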 The list comes from a sample in which actives are over-represented; it also holds similar structures and randomly drawn compounds.
# Experiments:
# [1] = GPR55 agonists via beta-arrestin recruitment, primary screen, imaging, U2OS cells, beta-arrestin-GFP redistribution (AID 1961); conditions: measured here: cytotoxicity, cells analyzed, at 10 µM;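 further: U2OS osteosarcoma cells stably expressing GPR55 and beta-arrestin-GFP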;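 on activation: plate controls were DMSO negative control for no effect and LPI positive control for full effect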
# [2] = biological target: G-protein coupled receptor 55 (Homo sapiens) (UniProt Q9Y2T6); assay: as above; conditions: at 10 µM, stronger effect = higher value
# G-protein coupled receptor 55 (Homo sapiens), sequence (Q9Y2T6 whole entry, looked up): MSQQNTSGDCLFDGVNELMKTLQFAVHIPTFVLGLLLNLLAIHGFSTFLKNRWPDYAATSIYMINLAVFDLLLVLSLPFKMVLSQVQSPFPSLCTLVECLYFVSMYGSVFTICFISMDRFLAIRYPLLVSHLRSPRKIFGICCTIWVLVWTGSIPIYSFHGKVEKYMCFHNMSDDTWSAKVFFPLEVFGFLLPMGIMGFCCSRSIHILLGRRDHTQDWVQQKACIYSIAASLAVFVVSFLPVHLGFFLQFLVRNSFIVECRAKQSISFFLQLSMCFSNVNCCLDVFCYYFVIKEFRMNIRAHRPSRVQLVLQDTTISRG
SMILES,cell count [1],activation [2]
Cn1c(=O)c(=O)n(C)c2cc(S(=O)(=O)N3CCN(c4ccccc4F)CC3)ccc21,328 cells,-0.1% (inactive)
CCOc1ccc(NC(=O)C2CC(=O)N(c3cc(C)cc(C)c3)C2)cc1 (configuration not stated),314 cells,-0.1% (inactive)
CC(C)(C)C1=CC(=Nc2ccccc2N)C=C(C(C)(C)C)C1=O,328 cells,-0.1% (inactive)
CCn1nc(C)c(CN2CCC(C(=O)Nc3cccc(-c4cccc(Cl)c4)c3)CC2)c1C,372 cells,0% (inactive)
CC(C)CC(=O)Nc1nnc(S(=O)(=O)N(C)Cc2ccco2)s1,342 cells,-0.2% (inactive)
Cc1ccc(C)c(CN2C(=O)c3ccccc3S(=O)(=O)c3ccc(C(=O)N4CCN(C)CC4)cc32)c1,338 cells,-0.2% (inactive)
COc1cccc(C2/C(=C(\O)c3ccc4c(c3)OCCO4)C(=O)C(=O)N2CC2CCCO2)c1 (configuration not stated),382 cells,0.2% (inactive)
CCCN1CCC(=O)N([C@H](CSc2ccc(C)cc2)CC(C)C)CC1,328 cells,5.1% (inactive)
COc1ccc(CNc2nc(-c3cccnc3)nn2S(C)(=O)=O)cc1,258 cells,1.3% (inactive)
CN(C)c1ccc(/C=C/C(=O)c2ccccc2O)cc1,238 cells,0.1% (inactive)
CCCCN(CCCC)CC(O)COc1ccccc1Br (configuration not stated),385 cells,-0.2% (inactive)
CCOc1ccc(S(=O)(=O)Nc2ccc(C(=O)N3CCCC3)cc2)cc1C(N)=O,319 cells,0% (inactive)
O=C(CC1CCCCC1)Nc1ccccc1-c1ccccc1,361 cells,-0.4% (inactive)
CN(C)c1ccc(C(=O)/C=C/c2ccccc2)cc1,254 cells,-0.3% (inactive)
CC(=O)Nc1nc(SCC(=O)Nc2nnc(C)s2)[nH]c(=O)c1NC(=O)c1cccs1,243 cells,0.7% (inactive)
CN1/C(=C\C(=S)NC(=O)c2ccccc2Cl)C(C)(C)c2ccccc21,357 cells,-0.2% (inactive)
COc1cccc(-n2c(SCC(=O)Nc3cc(C)on3)nc3ccccc3c2=O)c1,336 cells,0.5% (inactive)
CCOC(=O)Cn1c(CN2CCN(C(c3ccccc3)c3ccccc3)CC2)nc2c1c(=O)n(C)c(=O)n2C,284 cells,0.3% (inactive)
CCCc1nnc2n1N=C(c1ccc(-c3cc(Cl)ccc3Cl)o1)CS2,356 cells,142% (active)
c1ccc(-c2cnn3nnnc3n2)cc1,327 cells,0.2% (inactive)
O=C1c2ccccc2C(=O)N1Cc1cccnc1,406 cells,-0.2% (inactive)

SMILES,cell count [1],activation [2]
O=C(CSc1nnc(-c2ccc(F)cc2)o1)NC1CCCC1,360 cells,-0.1% (inactive)
COc1ccccc1NC(=O)CSCc1ccc([N+](=O)[O-])cc1,415 cells,-0.1% (inactive)
CCOCCCNc1nc2c(C)cccn2c(=O)c1/C=C1\SC(=S)N(C(C)CC)C1=O (configuration not stated),390 cells,69.7% (active)
Cn1c(=O)c(C(=O)COC(=O)c2cc(-c3ccco3)nc3ccccc23)c(N)n(CC2CC2)c1=O,375 cells,59.6% (active)
C=CCSc1nnc2n(CCc3ccccc3)c(=O)c3c4c(sc3n12)COC(C)(C)C4,369 cells,-0.1% (inactive)
CCc1nnc2n1N=C(c1ccc(Cl)cc1Cl)CS2,325 cells,-0.1% (inactive)
CCOc1cccc(-c2nnc3n2N=C(c2cc(OC)ccc2OC)CS3)c1,276 cells,100% (active)
CC1CCC(C(C)C)C(OC(=O)Cn2c(-c3ccc(Br)cc3)[n+](C)c3ccccc32)C1 (configuration not stated),411 cells and 208 cells,103% (active) and 106% (active)
CCOC(=O)CCS(=O)(=O)c1nc(-c2ccccc2)cc(C(F)(F)F)n1,310 cells,14.3% (inactive)
N#Cc1ccccc1NC(=O)CC1CCCCC1,377 cells,-0.1% (inactive)
Nc1cccnc1Sc1ccc(Cl)cc1,377 cells,0% (inactive)
CC1CCC(C(C)C)C(OC(=O)Cn2c(-c3ccccc3)[n+](C)c3ccccc32)C1 (configuration not stated),252 cells and 322 cells,-0.3% (inactive)
FC(F)(F)c1cc(C(F)(F)F)c2ccc(N/N=C/c3ccccc3)nc2n1,408 cells,-0.3% (inactive)
CNC(=O)CSc1nnc(-c2cccs2)o1,345 cells,0.3% (inactive)
O=C(Cc1ccccc1)Nc1ccc(NC(=O)c2ccco2)cc1,367 cells,0.2% (inactive)
COCc1[nH]c(=S)[nH]c(=O)c1C,339 cells,-0.1% (inactive)
COc1ccccc1C(=O)NC(=S)/C=C1/N(C)c2ccccc2C1(C)C,278 cells,91% (active)
O=C(O)C1CCCN1C(=O)c1cncc(Br)c1 (configuration not stated),262 cells,-0.2% (inactive)
N#Cc1c2n(c(=S)n(-c3ccc(F)cc3)c1=O)CCCCC2,250 cells,-0.3% (inactive)
Cc1ccccc1OCc1n(CC(=O)OC2CC(C)CCC2C(C)C)c2ccccc2[n+]1C (configuration not stated),276 cells and 236 cells,68% (active)
